Experimental data: PubChem BioAssay AID1159580 (chemical genetic matrix, 2015)
Screen size: about 5,500 compounds; about 2,000 (36%) were called active. Inconclusive results (about 18%) are left out. No stated cut-off is given here; in the data, active means normalized growth mostly below about 0.91 (no sharp cut-off); inconclusive means no clear call, values can overlap the other calls; inactive means mostly above about 0.92. The list shows a part of the results.

Assay: chemical genetic growth profiling, strain panel (AID 1159580);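 further: tested at 20 µM; growth read once vehicle control cultures reached saturation at 30 °C; 1 = growth at the plate median or of vehicle wells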
Conditions: S. cerevisiae deletion strains, growth OD

Measured: normalized growth

O=c1c2ccccc2[nH]c(=S)n1-c1cccc(C(F)(F)F)c1
inactive: locus YAR019C, strain CDC15, stronger effect = lower value 0.927 | locus YBR160W, strain CDC28, stronger effect = lower value 0.923 | locus YDL101C, strain DUN1, stronger effect = lower value 0.954 | locus YDL132W, strain cdc53, stronger effect = lower value 0.944 | locus YDL214C, strain PRR2, stronger effect = lower value 0.908 | locus YDR226W, strain ADK1, stronger effect = lower value 0.956 | locus YER123W, strain YCK3, stronger effect = lower value 0.899 | locus YFL009W, strain cdc4, stronger effect = lower value 0.95 | locus YFR003C, strain YPI1, stronger effect = lower value 0.917 | locus YFR019W, strain FAB1, stronger effect = lower value 0.97 | locus YFR028C, strain CDC14, stronger effect = lower value 0.949 | locus YGR052W, strain FMP48, stronger effect = lower value 0.914 | locus YGR092W, strain DBF2, stronger effect = lower value 0.874 | locus YHR079C, strain IRE1, stronger effect = lower value 0.837 | locus YHR082C, strain KSP1, stronger effect = lower value 0.832 | locus YHR205W, strain SCH9, stronger effect = lower value 0.748 | locus YJL128C, strain PBS2, stronger effect = lower value 0.957 | locus YJL157C, strain FAR1, stronger effect = lower value 0.925 | locus YJR066W, strain TOR1 (second series), stronger effect = lower value 0.892 | locus YJR066W, strain TOR1, stronger effect = lower value 0.799 | locus YKL048C, strain ELM1, stronger effect = lower value 0.862 | locus YKL067W, strain YNK1, stronger effect = lower value 0.927 | locus YKL101W, strain HSL1, stronger effect = lower value 0.865 | locus YKL193C, strain SDS22, stronger effect = lower value 0.917 | locus YLR113W, strain HOG1, stronger effect = lower value 0.912 | locus YLR133W, strain CKI1, stronger effect = lower value 0.895 | locus YML070W, strain DAK1, stronger effect = lower value 0.926 | locus YMR205C, strain PFK2 (second series), stronger effect = lower value 0.894 | locus YNL006W, strain LST8, stronger effect = lower value 0.965 | locus YNL020C, strain ARK1, stronger effect = lower value 0.886 | locus YNL161W, strain CBK1, stronger effect = lower value 0.929 | locus YNL183C, strain NPR1, stronger effect = lower value 0.852 | locus YNL207W, strain RIO2, stronger effect = lower value 0.943 | locus YNL222W, strain SSU72, stronger effect = lower value 0.944 | locus YNL307C, strain MCK1 (second series), stronger effect = lower value 0.884 | locus YOL136C, strain PFK27, stronger effect = lower value 0.93 | locus YOR061W, strain CKA2, stronger effect = lower value 0.833 | locus YOR231W, strain MKK1, stronger effect = lower value 0.872 | locus YOR329C, strain SCD5, stronger effect = lower value 0.948 | locus YPL204W, strain HRR25, stronger effect = lower value 0.719 | locus YPL209C, strain IPL1, stronger effect = lower value 0.95 | locus YPR025C, strain CCL1, stronger effect = lower value 0.946 | locus YPR106W, strain ISR1, stronger effect = lower value 0.948 | locus YPR111W, strain DBF20, stronger effect = lower value 0.962 | strain NNK1, stronger effect = lower value 0.961 | strain TSCII, stronger effect = lower value 0.889
active: locus YBL105C, strain PKC1, stronger effect = lower value 0.811 | locus YBR135W, strain CKS1, stronger effect = lower value 0.792 | locus YBR136W, strain MEC1, stronger effect = lower value 0.774 | locus YDL017W, strain CDC7, stronger effect = lower value 0.846 | locus YDL108W, strain KIN28, stronger effect = lower value 0.565 | locus YDR052C, strain DBF4, stronger effect = lower value 0.885 | locus YDR477W, strain SNF1, stronger effect = lower value 0.427 | locus YER133W, strain GLC7, stronger effect = lower value 0.343 | locus YFL029C, strain CAK1, stronger effect = lower value 0.633 | locus YGR040W, strain KSS1, stronger effect = lower value 0.513 | locus YHR030C, strain SLT2, stronger effect = lower value 0.334 | locus YJL095W, strain BCK1, stronger effect = lower value 0.182 | locus YJR016C, strain ILV3, stronger effect = lower value 0.717 | locus YKL203C, strain TOR2, stronger effect = lower value 0.352 | locus YLR403W, strain SFP1, stronger effect = lower value 0.459 | locus YOR119C, strain RIO1, stronger effect = lower value 0.347 | locus YPL031C, strain PHO85, stronger effect = lower value 0.589 | locus YPL153C, strain RAD53, stronger effect = lower value 0.646 | locus YPL256C, strain CLN2, stronger effect = lower value 0.824

Cc1c(CC(C)(C)C(=O)O)n(Cc2ccc(Cl)cc2)c2ccc(F)cc12
inactive: locus YAL040C, strain CLN3, stronger effect = lower value 0.974 | locus YCL061C, strain MRC1 (second series), stronger effect = lower value 0.985 | locus YDR363W, strain ESC2, stronger effect = lower value 0.986 | locus YER002W, strain NOP16, stronger effect = lower value 0.978 | locus YMR263W, strain SAP30, stronger effect = lower value 0.971 | locus YNL175C, strain NOP13, stronger effect = lower value 0.985 | locus YNL197C, strain WHI3, stronger effect = lower value 0.974 | locus YNL224C, strain SQS1, stronger effect = lower value 0.978 | locus YOR083W, strain WHI5 (second series), stronger effect = lower value 0.986 | locus YPL055C, strain LGE1, stronger effect = lower value 0.923
